Measured values: the supplement of paper PMC4466140

Experiments:
Experiment in all cases: SPOT peptide array binding signal intensity (averaged, normalized) (arbitrary units (background-subtracted, floor 0; scale differs between SH3 domains)); higher = stronger binding of the SH3 domain to the peptide
AgAbp1 = biological target: AgAbp1
Experimental: (§1)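 GST-tagged SH3 domains from S. cerevisiae (Sc), A. gossypii (Ag), C. albicans (Ca) and S. pombe (Sp) were incubated at 10 ug/ml overnight at 4 C on cellulose SPOT membranes carrying 292 synthetic 15-mer peptides mined from the S. cerevisiae proteome (cysteines replaced by serines). Binding was detected with anti-GST antibody, HRP secondary and chemiluminescence, quantified with Genespotter, and reported as normalized spot intensities averaged over biological replicates.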

AgBbc1 = biological target: AgBbc1
Experimental: as §1

AgBem1-D1 = biological target: AgBem1-D1
Experimental: as §1

AgBzz1-D1 = biological target: AgBzz1-D1
Experimental: as §1

AgBzz1-D2 = biological target: AgBzz1-D2
Experimental: as §1

AgCyk3 = biological target: AgCyk3
Experimental: as §1

AgFus1 = biological target: AgFus1
Experimental: as §1

AgHof1 = biological target: AgHof1
Experimental: as §1

AgHse1 = biological target: AgHse1
Experimental: as §1

AgLsb1 = biological target: AgLsb1
Experimental: as §1

AgLsb4 = biological target: AgLsb4
Experimental: as §1

AgMyo5 = biological target: AgMyo5
Experimental: as §1

AgNbp2 = biological target: AgNbp2
Experimental: as §1

AgRvs167 = biological target: AgRvs167
Experimental: as §1

AgSho1 = biological target: AgSho1
Experimental: as §1

AgSla1-D1-D2 = biological target: AgSla1-D1-D2
Experimental: as §1

AgSla1-D3 = biological target: AgSla1-D3
Experimental: as §1

CaAbp1-D1 = biological target: CaAbp1-D1
Experimental: as §1

CaAbp1-D2 = biological target: CaAbp1-D2
Experimental: as §1

CaBbc1 = biological target: CaBbc1
Experimental: as §1

CaBem1-D1 = biological target: CaBem1-D1
Experimental: as §1

CaBzz1-D1 = biological target: CaBzz1-D1
Experimental: as §1

CaBzz1-D2 = biological target: CaBzz1-D2
Experimental: as §1

CaCyk3 = biological target: CaCyk3
Experimental: as §1

CaFus1 = biological target: CaFus1
Experimental: as §1

CaHof1 = biological target: CaHof1
Experimental: as §1

CaHse1 = biological target: CaHse1
Experimental: as §1

CaLsb1 = biological target: CaLsb1
Experimental: as §1

CaLsb4 = biological target: CaLsb4
Experimental: as §1

CaMyo5 = biological target: CaMyo5
Experimental: as §1

CaNbp2 = biological target: CaNbp2
Experimental: as §1

CaRvs167 = biological target: CaRvs167
Experimental: as §1

CaRvs167-3 = biological target: CaRvs167-3
Experimental: as §1

CaSho1 = biological target: CaSho1
Experimental: as §1

CaSla1-D1-D2 = biological target: CaSla1-D1-D2
Experimental: as §1

CaSla1-D3 = biological target: CaSla1-D3
Experimental: as §1

ScAbp1 = biological target: ScAbp1
Experimental: as §1

ScBbc1 = biological target: ScBbc1
Experimental: as §1

ScBem1-D1 = biological target: ScBem1-D1
Experimental: as §1

ScBzz1-D1 = biological target: ScBzz1-D1
Experimental: as §1

ScBzz1-D2 = biological target: ScBzz1-D2
Experimental: as §1

ScCyk3 = biological target: ScCyk3
Experimental: as §1

ScFus1 = biological target: ScFus1
Experimental: as §1

ScHof1 = biological target: ScHof1
Experimental: as §1

ScHse1 = biological target: ScHse1
Experimental: as §1

ScLsb1 = biological target: ScLsb1
Experimental: as §1

ScLsb2 = biological target: ScLsb2
Experimental: as §1

ScLsb3 = biological target: ScLsb3
Experimental: as §1

ScLsb4 = biological target: ScLsb4
Experimental: as §1

ScMyo3 = biological target: ScMyo3
Experimental: as §1

ScMyo5 = biological target: ScMyo5
Experimental: as §1

ScNbp2 = biological target: ScNbp2
Experimental: as §1

ScPex13 = biological target: ScPex13
Experimental: as §1

ScRvs167 = biological target: ScRvs167
Experimental: as §1

ScSho1 = biological target: ScSho1
Experimental: as §1

ScSla1-D1-D2 = biological target: ScSla1-D1-D2
Experimental: as §1

ScSla1-D3 = biological target: ScSla1-D3
Experimental: as §1

SpAbp1-D1 = biological target: SpAbp1-D1
Experimental: as §1

SpBbc1 = biological target: SpBbc1
Experimental: as §1

SpBzz1-D1 = biological target: SpBzz1-D1
Experimental: as §1

SpBzz1-D2 = biological target: SpBzz1-D2
Experimental: as §1

SpCyk3 = biological target: SpCyk3
Experimental: as §1

SpHof1 = biological target: SpHof1
Experimental: as §1

SpHof1-2 = biological target: SpHof1-2
Experimental: as §1

SpHof1-3 = biological target: SpHof1-3
Experimental: as §1

SpHse1 = biological target: SpHse1
Experimental: as §1

SpLsb1 = biological target: SpLsb1
Experimental: as §1

SpLsb4 = biological target: SpLsb4
Experimental: as §1

SpMyo1 = biological target: SpMyo1
Experimental: as §1

SpNbp2 = biological target: SpNbp2
Experimental: as §1

SpPex13 = biological target: SpPex13
Experimental: as §1

SpRvs167 = biological target: SpRvs167
Experimental: as §1

SpSla1-D1-D2 = biological target: SpSla1-D1-D2
Experimental: as §1

SpSla1-D3 = biological target: SpSla1-D3
Experimental: as §1

KLSRGRYGLPLSSRP
SPOT peptide array binding signal intensity (AgAbp1): 34
SPOT peptide array binding signal intensity (AgBbc1): 30
SPOT peptide array binding signal intensity (AgBem1-D1): 37
SPOT peptide array binding signal intensity (AgBzz1-D1): 59
SPOT peptide array binding signal intensity (AgBzz1-D2): 55.5
SPOT peptide array binding signal intensity (AgCyk3): 7.5
SPOT peptide array binding signal intensity (AgFus1): 65
SPOT peptide array binding signal intensity (AgHof1): 20.5
SPOT peptide array binding signal intensity (AgHse1): 187
SPOT peptide array binding signal intensity (AgLsb1): 63
SPOT peptide array binding signal intensity (AgLsb4): 29
SPOT peptide array binding signal intensity (AgMyo5): ≤ 0
SPOT peptide array binding signal intensity (AgNbp2): 39
SPOT peptide array binding signal intensity (AgRvs167): 4.33
SPOT peptide array binding signal intensity (AgSho1): 6
SPOT peptide array binding signal intensity (AgSla1-D1-D2): 41
SPOT peptide array binding signal intensity (AgSla1-D3): 3.75
SPOT peptide array binding signal intensity (CaAbp1-D1): 380
SPOT peptide array binding signal intensity (CaAbp1-D2): 273
SPOT peptide array binding signal intensity (CaBbc1): 101
SPOT peptide array binding signal intensity (CaBem1-D1): 19
SPOT peptide array binding signal intensity (CaBzz1-D1): 146
SPOT peptide array binding signal intensity (CaBzz1-D2): 100
SPOT peptide array binding signal intensity (CaCyk3): 6.5
SPOT peptide array binding signal intensity (CaFus1): 86
SPOT peptide array binding signal intensity (CaHof1): 0.5
SPOT peptide array binding signal intensity (CaHse1): 2
SPOT peptide array binding signal intensity (CaLsb1): 1.5
SPOT peptide array binding signal intensity (CaLsb4): 37
SPOT peptide array binding signal intensity (CaMyo5): 2
SPOT peptide array binding signal intensity (CaNbp2): 110
SPOT peptide array binding signal intensity (CaRvs167): 6.5
SPOT peptide array binding signal intensity (CaRvs167-3): 13.5
SPOT peptide array binding signal intensity (CaSho1): 59.5
SPOT peptide array binding signal intensity (CaSla1-D1-D2): ≤ 0
SPOT peptide array binding signal intensity (CaSla1-D3): 0.25
SPOT peptide array binding signal intensity (ScAbp1): 24
SPOT peptide array binding signal intensity (ScBbc1): 8.5
SPOT peptide array binding signal intensity (ScBem1-D1): 14
SPOT peptide array binding signal intensity (ScBzz1-D1): 21
SPOT peptide array binding signal intensity (ScBzz1-D2): 20
SPOT peptide array binding signal intensity (ScCyk3): 59
SPOT peptide array binding signal intensity (ScFus1): 102
SPOT peptide array binding signal intensity (ScHof1): ≤ 0
SPOT peptide array binding signal intensity (ScHse1): 754
SPOT peptide array binding signal intensity (ScLsb1): 89
SPOT peptide array binding signal intensity (ScLsb2): 7
SPOT peptide array binding signal intensity (ScLsb3): 16
SPOT peptide array binding signal intensity (ScLsb4): 15
SPOT peptide array binding signal intensity (ScMyo3): 6
SPOT peptide array binding signal intensity (ScMyo5): 8.5
SPOT peptide array binding signal intensity (ScNbp2): 86.5
SPOT peptide array binding signal intensity (ScPex13): 7.25
SPOT peptide array binding signal intensity (ScRvs167): 12.8
SPOT peptide array binding signal intensity (ScSho1): 112
SPOT peptide array binding signal intensity (ScSla1-D1-D2): 91.5
SPOT peptide array binding signal intensity (ScSla1-D3): 2
SPOT peptide array binding signal intensity (SpAbp1-D1): 146
SPOT peptide array binding signal intensity (SpBbc1): 2
SPOT peptide array binding signal intensity (SpBzz1-D1): 163
SPOT peptide array binding signal intensity (SpBzz1-D2): ≤ 0
SPOT peptide array binding signal intensity (SpCyk3): 6.5
SPOT peptide array binding signal intensity (SpHof1): 88.8
SPOT peptide array binding signal intensity (SpHof1-2): 10.5
SPOT peptide array binding signal intensity (SpHof1-3): 326
SPOT peptide array binding signal intensity (SpHse1): 150
SPOT peptide array binding signal intensity (SpLsb1): 110
SPOT peptide array binding signal intensity (SpLsb4): 48.5
SPOT peptide array binding signal intensity (SpMyo1): 2
SPOT peptide array binding signal intensity (SpNbp2): 38
SPOT peptide array binding signal intensity (SpPex13): 1
SPOT peptide array binding signal intensity (SpRvs167): 4.33
SPOT peptide array binding signal intensity (SpSla1-D1-D2): ≤ 0
SPOT peptide array binding signal intensity (SpSla1-D3): ≤ 0

YRRKSIPFAPHQITA
SPOT peptide array binding signal intensity (AgAbp1): 34
SPOT peptide array binding signal intensity (AgBbc1): 11.5
SPOT peptide array binding signal intensity (AgBem1-D1): 21.5
SPOT peptide array binding signal intensity (AgBzz1-D1): 99.5
SPOT peptide array binding signal intensity (AgBzz1-D2): 34
SPOT peptide array binding signal intensity (AgCyk3): 1
SPOT peptide array binding signal intensity (AgFus1): 131
SPOT peptide array binding signal intensity (AgHof1): 5.5
SPOT peptide array binding signal intensity (AgHse1): 162
SPOT peptide array binding signal intensity (AgLsb1): 25.8
SPOT peptide array binding signal intensity (AgLsb4): 24
SPOT peptide array binding signal intensity (AgMyo5): ≤ 0
SPOT peptide array binding signal intensity (AgNbp2): 62.5
SPOT peptide array binding signal intensity (AgRvs167): 3.67
SPOT peptide array binding signal intensity (AgSho1): 16.5
SPOT peptide array binding signal intensity (AgSla1-D1-D2): 39
SPOT peptide array binding signal intensity (AgSla1-D3): 2.5
SPOT peptide array binding signal intensity (CaAbp1-D1): 187
SPOT peptide array binding signal intensity (CaAbp1-D2): 116
SPOT peptide array binding signal intensity (CaBbc1): 41.5
SPOT peptide array binding signal intensity (CaBem1-D1): 24
SPOT peptide array binding signal intensity (CaBzz1-D1): 182
SPOT peptide array binding signal intensity (CaBzz1-D2): 148
SPOT peptide array binding signal intensity (CaCyk3): 6
SPOT peptide array binding signal intensity (CaFus1): 159
SPOT peptide array binding signal intensity (CaHof1): 2
SPOT peptide array binding signal intensity (CaHse1): 16.8
SPOT peptide array binding signal intensity (CaLsb1): 3
SPOT peptide array binding signal intensity (CaLsb4): 13
SPOT peptide array binding signal intensity (CaMyo5): 0.5

RRLRDKYKLPIVDAD
SPOT peptide array binding signal intensity (SpBzz1-D2): 0.5
SPOT peptide array binding signal intensity (SpCyk3): 2.5
SPOT peptide array binding signal intensity (SpHof1): 54.5
SPOT peptide array binding signal intensity (SpHof1-2): 12
SPOT peptide array binding signal intensity (SpHof1-3): 318
SPOT peptide array binding signal intensity (SpHse1): 346
SPOT peptide array binding signal intensity (SpLsb1): 49.2
SPOT peptide array binding signal intensity (SpLsb4): 44
SPOT peptide array binding signal intensity (SpMyo1): 1.25
SPOT peptide array binding signal intensity (SpNbp2): 105
SPOT peptide array binding signal intensity (SpPex13): 9
SPOT peptide array binding signal intensity (SpRvs167): 0.833
SPOT peptide array binding signal intensity (SpSla1-D1-D2): 3
SPOT peptide array binding signal intensity (SpSla1-D3): 6
